Measurements from the supplement of paper PMC3545927.
Some of the results follow. How many sequences the whole screen found active is unknown.

B1: HC682 (peptide)
chain: CAIITSLTGRAGNASASA
B2: HC2273 (peptide)
chain: CARLEVVTSTAGNASASA
B3: FS-1755 (peptide)
chain: CARNARIVHLAGNASASA
B4: FS-2429 (peptide)
chain: CARLARFADGAGNASASA
B5: FS-3002 (peptide)
chain: CARNARHADGAGNASASA
B6: FS-3003 (peptide)
chain: CARNARNVSQAGNASASA
B7: HC199 (peptide)
chain: CAAQPGYPWPAGNASASA
B8: HC1237 (peptide)
chain: CAEYPVGSQLAGNASASA
B9: FS-1813 (peptide)
chain: CAVEKRGVHEAGNASASA
B10: FS-3036 (peptide)
chain: CARQKRSIHEAGNASASA
B11: FS-2244 (peptide)
chain: CARVNRSVHEAGNASASA
B12: HC1012 (peptide)
chain: CAREFDEMEEAGNASASA
B13: FS-2174 (peptide)
chain: CARQTRSSTEAGNASASA
B14: FS-3260 (peptide)
chain: CARQKRSMEEAGNASASA
B15: HC2572 (peptide)
chain: CASTPCSAHEAGNASASA
B16: FS-2587 (peptide)
chain: CARQKRSINLAGNASASA
B17: HC816 (peptide)
chain: CADIIICDECAGNASASA
B18: FS-2754 (peptide)
chain: CARQKRIIGGAGNASASA
B19: FS-2507 (peptide)
chain: CARQKRSIVVAGNASASA
B20: FS-3035 (peptide)
chain: CARQKREIDVAGNASASA
B21: FS-1767 (peptide)
chain: CARQIRYSVPAGNASASA
B22: FS-2443 (peptide)
chain: CARQIRGLEEAGNASASA
B23: HC583 (peptide)
chain: CAWLQYFLTRAGNASASA
B24: HC516 (peptide)
chain: CASWAIKWEYAGNASASA
B25: FS-2346 (peptide)
chain: CARKRRDTGGAGNASASA
B26: FS-1858 (peptide)
chain: CARKRRSQDGAGNASASA
B27: FS-2411 (peptide)
chain: CARAVRSINEAGNASASA
B28: FS-1709 (peptide)
chain: CARGLRSIMEAGNASASA
B29: FS-2272 (peptide)
chain: CARKRRSKSRAGNASASA
B30: FS-2412 (peptide)
chain: CARDQRDKDGAGNASASA
B31: FS-2539 (peptide)
chain: CAETKRSINEAGNASASA
B32: HC1938 (peptide)
chain: CATTPCSGSTAGNASASA
B33: HC153 (peptide)
chain: CAEVVTETWVAGNASASA
B34: HC240 (peptide)
chain: CAEDGVNYATAGNASASA
B35: FS-2284 (peptide)
chain: CARPKRKVAPAGNASASA
B36: FS-91 (peptide)
chain: CASKSRIKKDAGNASASA
B37: FS-2410 (peptide)
chain: CARALRLVDGAGNASASA
B38: FS-941 (peptide)
chain: CALNPREKKDAGNASASA
B39: FS-2248 (peptide)
chain: CAKTRRSVDGAGNASASA
B40: FS-739 (peptide)
chain: CAYPVREKKDAGNASASA
B41: HC1499 (peptide)
chain: CATERLYVGGAGNASASA
B42: FS-2216 (peptide)
chain: CARKRRLVAPAGNASASA
B43: FS-1733 (peptide)
chain: CARKRRQSEGAGNASASA
B44: HC740 (peptide)
chain: CASYLKGSSGAGNASASA

Molecular target: furin, P09958
Sequence (P09958 whole entry): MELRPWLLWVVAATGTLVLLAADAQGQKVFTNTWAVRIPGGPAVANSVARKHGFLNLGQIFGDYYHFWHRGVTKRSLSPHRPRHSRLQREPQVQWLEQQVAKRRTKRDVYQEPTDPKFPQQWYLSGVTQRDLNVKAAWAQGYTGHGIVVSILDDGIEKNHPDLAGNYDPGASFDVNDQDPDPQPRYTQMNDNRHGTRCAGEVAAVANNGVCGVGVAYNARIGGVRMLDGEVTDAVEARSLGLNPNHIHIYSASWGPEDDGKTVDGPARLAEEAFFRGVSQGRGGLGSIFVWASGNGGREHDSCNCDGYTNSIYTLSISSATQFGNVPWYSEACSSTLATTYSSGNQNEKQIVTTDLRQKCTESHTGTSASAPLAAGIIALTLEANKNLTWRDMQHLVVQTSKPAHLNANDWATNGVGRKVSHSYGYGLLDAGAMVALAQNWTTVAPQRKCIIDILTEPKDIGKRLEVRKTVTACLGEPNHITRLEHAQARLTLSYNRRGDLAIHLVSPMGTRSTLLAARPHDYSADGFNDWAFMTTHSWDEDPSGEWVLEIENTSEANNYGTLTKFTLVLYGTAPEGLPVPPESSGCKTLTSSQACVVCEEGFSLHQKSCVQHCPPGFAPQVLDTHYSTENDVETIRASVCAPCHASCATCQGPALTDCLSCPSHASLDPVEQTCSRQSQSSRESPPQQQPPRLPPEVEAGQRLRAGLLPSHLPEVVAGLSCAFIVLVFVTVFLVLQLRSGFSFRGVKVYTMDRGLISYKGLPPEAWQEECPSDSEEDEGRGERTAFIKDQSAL
Experiment: furin cleavage Z-score vs untreated control; higher = more cleavage, active = 3.5 or more, inactive = 1 or less, 8 variable residues between constant flanks
In short: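 The cleavage Z-score was derived for purified furin acting on 8-mer peptides held on magnetic beads and fused to a cDNA oligonucleotide. Digests lasted 7.5, 15 or 30 min at 1:10 enzyme:substrate in 50 mM HEPES pH 7.5 with CaCl2 and NaCl. Sequencing counts of released DNA, log-transformed against furin-free reactions, were lowess-adjusted and scaled by median absolute deviation.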

Sequence | furin cleavage Z-score (7.5 min) | furin cleavage Z-score (15 min) | furin cleavage Z-score (30 min)
B1 | -0.473 (inactive) | 0.458 (inactive) | 0.0661 (inactive)
B2 | 0.609 (inactive) | 1.11 | -1.08 (inactive)
B3 | 0.861 (inactive) | 0.108 (inactive) | -0.00636 (inactive)
B4 | -1.13 (inactive) | 2.8 | 0.514 (inactive)
B5 | 3.28 | 5.44 (active) | 3.84 (active)
B6 | 4.25 (active) | 6.14 (active) | 5.98 (active)
B7 | 0.109 (inactive) | 0.367 (inactive) | 0.143 (inactive)
B8 | -1.22 (inactive) | -1.49 (inactive) | -1.3 (inactive)
B9 | -1.62 (inactive) | -0.803 (inactive) | -0.675 (inactive)
B10 | 9.78 (active) | 11 (active) | 9.29 (active)
B11 | 0.826 (inactive) | 3.34 | 3.78 (active)
B12 | -0.916 (inactive) | -1.39 (inactive) | -1.93 (inactive)
B13 | 0.51 (inactive) | 2.13 | 2.17
B14 | 7.94 (active) | 7.89 (active) | 8.14 (active)
B15 | -0.869 (inactive) | -0.151 (inactive) | 0.67 (inactive)
B16 | 7.01 (active) | 6.9 (active) | 10.1 (active)
B17 | -1.61 (inactive) | -0.956 (inactive) | 0.174 (inactive)
B18 | -1.16 (inactive) | -0.537 (inactive) | 0.0214 (inactive)
B19 | 7.83 (active) | 9.33 (active) | 8.84 (active)
B20 | 10.8 (active) | 12.7 (active) | 11.5 (active)
B21 | 0.304 (inactive) | 0.942 (inactive) | -0.474 (inactive)
B22 | 0.837 (inactive) | 3.93 (active) | 3.31

Sequence | furin cleavage Z-score (7.5 min) | furin cleavage Z-score (15 min) | furin cleavage Z-score (30 min)
B23 | -0.459 (inactive) | -0.712 (inactive) | -0.977 (inactive)
B24 | -0.904 (inactive) | -1.39 (inactive) | 0.896 (inactive)
B25 | 5.14 (active) | 4.44 (active) | 2.79
B26 | 8.67 (active) | 10.1 (active) | 6.23 (active)
B27 | 6.03 (active) | 6.9 (active) | 7.81 (active)
B28 | -0.826 (inactive) | 0.557 (inactive) | 1.78
B29 | 5.87 (active) | 6.56 (active) | 5.23 (active)
B30 | 0.132 (inactive) | -0.98 (inactive) | -1.37 (inactive)
B31 | -1.27 (inactive) | -0.817 (inactive) | -0.177 (inactive)
B32 | -0.179 (inactive) | -0.988 (inactive) | -0.748 (inactive)
B33 | -0.809 (inactive) | -0.763 (inactive) | -1.97 (inactive)
B34 | -0.763 (inactive) | -1.25 (inactive) | -0.298 (inactive)
B35 | 1.89 | 0.659 (inactive) | 3.08
B36 | 7.52 (active) | 6.56 (active) | 6.64 (active)
B37 | -0.828 (inactive) | -0.615 (inactive) | -0.629 (inactive)
B38 | -0.953 (inactive) | 0.314 (inactive) | 0.019 (inactive)
B39 | 6.46 (active) | 7.09 (active) | 5.86 (active)
B40 | -0.917 (inactive) | 0.614 (inactive) | 0.838 (inactive)
B41 | 0.0385 (inactive) | 0.416 (inactive) | -0.694 (inactive)
B42 | 3.99 (active) | 5.02 (active) | 5.53 (active)
B43 | 10.4 (active) | 12.6 (active) | 8.83 (active)
B44 | -0.0827 (inactive) | -0.32 (inactive) | -1.27 (inactive)
